Source: PubChem BioAssay (National Center for Advancing Translational Sciences (NCATS))
A selection: hits, their analogues and other compounds. The true share with any hit is near 10%.
3T3 cytotox: NIH 3T3 cell cytotoxicity; NIH 3T3 viability, CellTiter-Glo ATP luminescence, 48-72 h; Potency, µM (titrated, usually from 96.7 µM), for the others: at the top dose activity change, negative = cytotoxicity, actives largely listed as inhibitors; 94,000 tested, 4.3% active; note: nearly all actives have a fitted effect of over 55% in size
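Cytotoxicity is measured as loss of cellular ATP: NIH 3T3 cells (400/well) are exposed to compound for 48 or 72 hr at 37 °C, then CellTiter-Glo luminescence is imaged after 10 min at room temperature.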
FLuc inh: inhibitors of firefly (Photinus pyralis) luciferase. P08659. purified P. pyralis luciferase, luminescence, biochemical. Potency, µM (series often up to 115 µM), hits mostly inhibitors. 76,000 tested, 2.5% active. AID 1347043; note: nearly all actives have a fitted effect of over 65% in size
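Biochemical qHTS: compound (6-point titration) added to 10uM D-luciferin plus 10uM ATP in Tris acetate pH 7.5 buffer with Mg, Tween-20 and BSA, then purified enzyme at 10nM; light output imaged.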
GPT2 inhibitor: inhibitors of human GPT2 alanine aminotransferase. Potency, µM (doses to about 57.7 µM), inactives show at the highest dose activity change, negative = inhibition, most hits filed as inhibitors. 100,000 tested, 0.25% active. Recombinant GPT2, coupled pyruvate oxidase/HRP Amplex Red fluorescence; note: nearly all actives have a fitted effect of over 60% in size
Target sequence (Q8TD30 whole entry, looked up): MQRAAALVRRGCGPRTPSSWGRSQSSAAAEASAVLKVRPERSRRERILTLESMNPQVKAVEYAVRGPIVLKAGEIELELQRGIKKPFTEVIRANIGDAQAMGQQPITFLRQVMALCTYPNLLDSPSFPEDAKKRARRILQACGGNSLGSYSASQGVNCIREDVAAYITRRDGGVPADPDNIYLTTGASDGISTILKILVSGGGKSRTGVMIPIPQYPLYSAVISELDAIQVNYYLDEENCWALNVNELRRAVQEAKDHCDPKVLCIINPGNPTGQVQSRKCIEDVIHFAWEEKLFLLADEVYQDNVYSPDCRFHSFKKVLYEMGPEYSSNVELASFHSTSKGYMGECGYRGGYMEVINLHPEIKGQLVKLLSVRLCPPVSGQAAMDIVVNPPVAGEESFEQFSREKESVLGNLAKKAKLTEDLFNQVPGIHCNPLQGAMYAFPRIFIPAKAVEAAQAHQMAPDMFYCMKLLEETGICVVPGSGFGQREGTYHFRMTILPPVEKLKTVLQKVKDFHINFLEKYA
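Inhibition is scored from Amplex Red fluorescence generated when pyruvate oxidase and HRP act on pyruvate released by GPT2. Reactions contain 10ng/uL enzyme, 250uM a-KG and 2mM L-alanine and run 30 min at room temperature.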
hNpr1 antagonist: human Npr1 receptor antagonism. P16066. HEK293 hNpr1 GloSensor cGMP, ANP-stimulated luminescence. Potency, µM (titrated, usually from 46.3 µM), inactives show at the top dose activity change, negative = inhibition, actives largely listed as inhibitors. 76,000 tested, 1.6% active; calls by dose curve; note: nearly all actives have a fitted effect of over 60% in size
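HEK293 cells stably expressing human Npr1 and cGMP GloSensor pGS-40F, loaded 2 h with 2% GloSensor reagent, given compound 30 min at room temperature. Luminescence read before and 20 min after 0.1 nM hNppA.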
HEK293 tox: kills HEK 293 cells. 94,000 tested, 6.6% active. HEK 293 viability, ATP luminescence (CellTiter-Glo), 48-72 h. Potency, µM (doses to about 115 µM), inactives show top-dose activity change, negative = cytotoxicity, usual class: inhibitors; note: nearly all actives have a fitted effect of over 60% in size
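ATP-coupled CellTiter-Glo luminescence served as viability read-out, recorded 10 min after reagent addition at room temperature. HEK 293 cells, 250 cells/well, had been incubated with pintool-transferred compound for 48 or 72 hr at 37 degree Celsius.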
* hit, by the source's call; i = inactive; ? = inconclusive; . = no result given; [ ] = another dose, or the depositor's remark. Unless noted, calls come from the whole dose curve; as a rule, active = well fitted curve in the direction sought with a large enough effect; inconclusive = small, poorly fitted or top-dose-only effect, or another doubt; inactive = no such curve, though single readings can be large; an effect the other way counts as inactive or inconclusive. % is set by controls: 0 for no effect and ±100 for the full control effect; potency is the fitted concentration of half-maximal effect.

SMILES | 3T3 cytotox | FLuc inh | GPT2 inhibitor | hNpr1 antagonist | HEK293 tox
Cc1ccsc1-c1[nH]nc2ncc(-c3cccc(CO)c3)nc12 | ? | ? | 3%[88.5 µM] | -6%[70.6 µM] | 79µM*
Cc1noc(C)c1-c1cc2c(c(-c3ccc(CO)cc3)c1)C(=O)N(C)C2 | 79µM* | i | 2%[88.5 µM] | 4%[70.6 µM] | ?
CSc1cccc(NC(=O)c2ccc3c(c2)N(C)C2CCCCN2C3=O)c1 (stereo not given) | ? | ? | i | -7% | 40µM*
COc1ccccc1Nc1ccnc(N2CCC(C(=O)NCc3ccccc3)CC2)n1 | ? | . | i | . | ?
CCc1ccc(CN2CCC(CNC(=O)c3ccc(C)nc3)C2)nc1 (stereo not given) | ? | i | 1% | 1% | ?
O=c1c2c(n(Cc3cccnc3)n1CCc1ccccc1)CN(Cc1cccc(O)c1)CC2 | ? | i | 2% | -1% | -6%
Cc1ccc(C2Cn3nnc(C(=O)N4CCC(C(=O)NCC5CCCO5)CC4)c3CO2)cc1 (stereo not given) | -7% | ? | i | -3% | -3%
COc1ccccc1CN1CCCn2nc(C)c(-c3cccnc3N3CCOCC3)c21 | ? | i | i | -16%[70.6 µM] | ?
COc1ccc(C(=O)N2CCCC2C(=O)N2CCC(N3CCOCC3=O)CC2)cc1 (stereo not given) | -8% | . | i | . | i
Cc1nn(-c2ccc(C(F)(F)F)cc2)c(C)c1[C@@H]1C=C[C@@H](NC(=O)Nc2ccccc2)C1 | 32µM* | 13µM* | i | ? | 50µM*
CSc1ccc(CNC(=O)c2nnn3c2COC(c2ccc(Cl)cc2)C3)cc1 (stereo not given) | ? | i | i | -5% | -17%
c1ccc(-c2ccc(CNCc3cccs3)o2)cc1 | -22% | 35µM* | -18% | -25% | ?
CCc1nc2c(c(-c3ccc(Cl)cc3)n1)CN([S+](C)(=O)[O-])CC2 | 45µM* | i | i | 4%[70.6 µM] | i
CN1CCc2c([nH]c3ccccc23)C12CCN(C(=O)c1ccsc1)CC2 | ? | i | i | -5% | 40µM*
CCCCNC(=O)[C@@H]1CCCC[C@@H]1C(=O)N1CC(n2nc(C)cc2C)C1 | -22% | i | -11% | -1% | -1%
CCn1c2ccccc2c2cc(C(=O)N3C[C@@H](Oc4ccccc4)C[C@@H]3C(=O)NC)ccc21 | ? | ? | i | -14% | 35µM*
CNC(=O)CCn1ncc2cc(OCc3ccccc3-c3ccsc3)ccc21 | ? | 50µM* | 5%[88.5 µM] | 0%[70.6 µM] | 89µM*
O=[S+]([O-])(c1ccccc1)N1CCNc2cnc(Nc3cccc(F)c3)nc2C1 | ? | i | -9%[88.5 µM] | ? | 89µM*
CC(C)c1cc(C(=O)N2CC[C@@](O)(C3CCOCC3)[C@H](C)C2)no1 | 0% | i | -28% | 2% | -1%
O=C(NCCc1ccc(Cl)cc1)c1cc(Br)cn2ccnc12 | -6% | i | 1% | -6% | -27%
COc1ccc(-c2cc(N3CCC(NC(=O)Cc4ccc(Cl)cc4)CC3)n[nH]2)cc1 | ? | i | -14% | -25% | ?
Cc1nc2cc(N3CCC(C(=O)O)CC3)cnc2nc1C | ? | ? | i | -7% | ?
CSc1ccc(-c2cccc(CN3CCC(NC(=O)c4cccc(Cl)c4)CC3)c2)cc1 | -15% | . | . | . | -15%
Cc1ccccc1NC(=O)c1cnc2c(c1)N(C(=O)Cc1ccc(C(C)C)cc1)CCC2 | 89µM* | i | -5%[88.5 µM] | ? | 100µM*
COc1ccc(CC(=O)NC2CCCN(Cc3ccc(-c4cc(C)cc(C)c4)cc3)C2)cc1 (stereo not given) | 18µM* | . | i | . | 22µM*
CN(CCc1ccccn1)c1cc(C2CC(O)C2)ncn1 (stereo not given) | -17% | ? | 2%[11.5 µM] | 4% | -3%
O=C(Cc1cccs1)N1CCCN(c2cc(-c3ccc(Br)cc3)[nH]n2)CC1 | 35µM* | i | ? | ? | 45µM*
